Pol kappa inh: qHTS for Inhibitors of Polymerase Kappa | DNA polymerase kappa (Homo sapiens), Q9UBT6 | purified Pol kappa, fluorescent DNA synthesis assay, 10 min | Potency, µM (doses to about 107 µM), usual class: inhibitors | actives 0.53% (n = 400,000) | AID 588579, 2011
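50 nM final substrate added after 15 min RT preincubation of 10 nM Pol kappa with compound; fluorescence read at 0 and 10 min.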
Pol beta inh-1: qHTS Assay for Inhibitors of DNA Polymerase Beta; actives 1.3% (n = 340,000); Potency, µM (highest dose often 114 µM), actives largely listed as inhibitors; Pol beta primer extension/strand displacement, fluorescence kinetic
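10 nM enzyme + cpd, 15 min RT; start with substrate 50 nM final; read 0 min and after 10 min RT. Corrected, normalized data; 4-parameter Hill curve fit.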
Pol iota inh: qHTS for Inhibitors of Polymerase Iota. actives 1% (n = 390,000). Potency, µM (doses to about 115 µM), hits mostly inhibitors. Pol iota fluorescent replication assay, 10 min. DNA polymerase iota (Homo sapiens), Q9UNA4
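Fluorescent replication assay read twice, at 0 min and 10 min after adding 50 nM (final) substrate. Enzyme (10 nM) and compounds were first incubated 15 min at room temperature; enzyme-free buffer wells were negative controls.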
Pol eta inh: qHTS for Inhibitors of Polymerase Eta; DNA polymerase eta (Homo sapiens), Q9Y253; recombinant Pol eta, fluorescent DNA replication assay; Potency, µM (series often up to 114 µM), most hits filed as inhibitors; actives 1.2% (n = 390,000); AID 588591, 2011
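Fluorescent replication assay: 50 nM final substrate added after a 15 min room-temperature compound preincubation with 10 nM enzyme. Signal taken at 0 min and again at 10 min.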
L3MBTL1 inh: qHTS Assay for the Inhibitors of L3MBTL1 | Lethal(3)malignant brain tumor-like protein 1 (Homo sapiens), Q9Y468 | AlphaScreen L3MBTL1–H3K9me1 peptide binding | Potency, µM (doses to about 57.1 µM), actives largely listed as inhibitors | actives 0.66% (n = 230,000); also: nearly all actives have a fitted effect of over 60% in size
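L3MBTL1 50 nM + b-AHA-H3(1-15)K9me1 75 nM, 30 min RT; compound added, 30 min RT; streptavidin donor/Ni-chelate acceptor beads 10 ug/mL each final, 30 min RT dark; AlphaScreen read.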
APE1 inh: qHTS Assay for Inhibitors of the Human Apurinic/apyrimidinic Endonuclease 1 (APE1); DNA repair nuclease/redox regulator APEX1 (Homo sapiens), P27695; recombinant APE1, TAMRA/BHQ-2 abasic DNA cleavage fluorescence; Potency, µM (titrated, usually from 65.8 µM), hits mostly inhibitors; actives 0.35% (n = 350,000); also: nearly all actives have a fitted effect of over 55% in size
Target sequence (P27695 whole entry, looked up): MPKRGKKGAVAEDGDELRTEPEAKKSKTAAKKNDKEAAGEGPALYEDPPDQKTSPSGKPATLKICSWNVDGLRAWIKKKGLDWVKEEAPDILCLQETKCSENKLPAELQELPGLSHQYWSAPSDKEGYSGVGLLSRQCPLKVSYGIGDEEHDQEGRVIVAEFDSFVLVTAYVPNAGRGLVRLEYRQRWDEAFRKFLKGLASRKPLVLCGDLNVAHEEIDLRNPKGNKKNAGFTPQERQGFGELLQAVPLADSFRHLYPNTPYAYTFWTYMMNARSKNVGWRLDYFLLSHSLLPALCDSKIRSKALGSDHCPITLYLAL
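Enzyme (0.75 nM final) and test compound are incubated 15 min at room temperature before adding 50 nM quenched THF abasic-site duplex. Cleavage dequenches TAMRA, followed at 525/598 nm over three reads one minute apart.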
Pol beta inh-2: Inhibitors of DNA Polymerase Beta: Hit validation. shares compounds with Pol beta inh-1. Pol beta primer extension/strand displacement, fluorescence kinetic. Potency, µM, actives largely listed as inhibitors. actives 87% (n = 250). AID 540280, 2011; calls by dose curve
Klenow inh: Inhibitors of DNA Polymerase Beta: Hit Validation in Klenow Fragment Assay; activity change, negative = inhibition, % at 57.1 µM; 250 tested, under 10 active; shares compounds with Pol beta inh-1; Klenow exo- polymerase counter-screen, fluorescent DNA substrate
HIV RT counter: Inhibitors of DNA Polymerase Beta: Hit Validation in HIV-RT Assay | shares compounds with Pol beta inh-1 | HIV-1 RT polymerase activity, counter-screen | activity % (negative = inhibition, positive = activation), % at 57.1 µM | 250 tested, under 10 active | AID 540301, 2011
POLB valid: Inhibitors of DNA Polymerase Beta: Hit Validation in Radiolabeled Extension Assay. shares compounds with Pol beta inh-1. inhibition, % at 10 µM. actives 91% (n = 110). radiolabeled primer extension gel assay, phosphorimager;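 active = inhibition at 10 µM of 30% or more; inconclusive = no clear call, values can overlap the other calls; inactive = inhibition at 10 µM under 30%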
Hits are given with their value; – = inactive; ? = inconclusive; · = no result given; [ ] = another dose, or the depositor's remark. A selection: hits, their analogues and other compounds. The true share with any hit is near 2.5%. Unless noted, calls follow the shape of the dose curve; as a rule, active = well fitted curve in the direction sought with a large enough effect; inconclusive = small, poorly fitted or top-dose-only effect, or another doubt; inactive = no such curve, though single readings can be large; an effect the other way counts as inactive or inconclusive.

SMILES | Pol kappa inh | Pol beta inh-1 | Pol iota inh | Pol eta inh | L3MBTL1 inh | APE1 inh | Pol beta inh-2 | Klenow inh | HIV RT counter | others
Nc1c(C(=O)NCC2CCCO2)sc2nc3c(c(-c4ccco4)c12)CC/C3=C\c1ccco1 (stereo not drawn) | 0.708µM | 2.82µM | 0.794µM | 0.708µM | 3.16µM | 2µM | 11.2 | – | –
CCOC(=O)C1=C(C)N=c2s/c(=C/c3ccc(OCC(=O)O)cc3)c(=O)n2C1c1ccc(SC)cc1 (stereo not drawn) | · | 4.47µM | · | · | ? | 7.52µM | 7.94 | – | –
COc1ccc(O)c(C=Nc2cc(NC(C)=O)c(Cl)cc2Cl)c1 | – | – | – | – | – | – | · | · | ·
COc1cc(NC(=O)COc2ccccc2[N+](=O)[O-])ccc1NC(=O)c1cccs1 | – | ? | ? | ? | – | – | · | · | ·
Clc1ccc(OCc2nn3c(-c4ccco4)nnc3s2)c(Cl)c1 | – | 7.94µM | – | ? | · | – | 25.1 | – | – | POLB valid=?
N#CC1=C(N)OC2=C(CC/C2=C\c2ccc(F)cc2)C1c1ccc(F)cc1 (stereo not drawn) | · | – | · | · | – | – | · | · | ·
CC1CCN(S(=O)(=O)c2ccc(NC(=O)Cn3nnc(-c4ccccc4F)n3)cc2)CC1 | ? | 15.8µM | 50.1µM | ? | – | – | 35.5 | – | –
O=C(Cc1cccs1)N1CCN(c2ccc([N+](=O)[O-])cc2)CC1 | ? | 20µM | ? | 79.4µM | · | – | ? | – | – | POLB valid=65.3
CCOC(=O)C1=C(CSc2nc3c(cc2C#N)CN(C)CC3)OC(N)=C(C#N)C1c1ccc(Cl)cc1 (stereo not drawn) | ? | – | ? | ? | – | – | · | · | ·
CN(C)c1ccc(/C=C/c2cnnc3ccccc23)cc1 | – | · | – | · | · | · | · | · | ·
CCc1ccccc1NC(=O)Cn1nnc2sc3c(c2c1=O)CCC(C(C)(C)C)C3 (stereo not drawn) | – | – | – | · | · | · | · | · | ·
Cn1c(SCC(=O)Nc2ccc3c(c2)oc2ccccc23)nnc1-c1ccccc1 | – | 2.24µM | ? | – | · | – | ? | – | – | POLB valid=–
COC(=O)C(C(C)=O)C1=C/C(=N\S(=O)(=O)c2ccc(C)cc2)c2ccccc2C1=O (stereo not drawn) | – | – | – | – | · | – | · | · | ·
O=C(Nc1ccc2c(c1)OCO2)C1CCN(C(=O)CSc2ncnc3ccccc23)CC1 | – | 20µM | ? | 79.4µM | ? | – | 35.5 | – | – | POLB valid=85.5
CCN(CCn1cccn1)C(=O)c1ccc2nc(Cc3ccc(OC)cc3)oc2c1 | – | – | – | – | · | – | · | · | ·
O=C(Nc1ccc2oc(-c3ccccc3F)nc2c1)c1ccccc1Cl | – | – | – | – | · | · | · | · | ·
COc1ccc(NC(=O)c2ccc(NCCN3C(=O)CCC3=O)c([N+](=O)[O-])c2)cc1 | ? | 12.6µM | – | ? | –[11.4 µM] | ? | ? | – | – | POLB valid=?
O=[N+]([O-])c1cc(CN2CCCC2)c2cccnc2c1O | ? | 1.78µM | ? | 3.16µM | 3.98µM | 3.55µM | 2.82 | – | –
CC(C)(C)c1nc2ccccc2c2nnc(SCC(=O)Nc3nc4ccccc4s3)n12 | – | 0.178µM | 44.7µM | – | – | – | ? | – | – | POLB valid=85.4
COc1ccc2c(c1)O/C(=C\c1ccco1)C2=O | – | ? | – | – | · | ? | · | · | ·
O=c1[nH]c(/C=C/c2ccccc2)c([N+](=O)[O-])c(=O)[nH]1 | – | ? | ? | ? | – | – | · | · | ·
O=C(Cc1ccc(OCCc2ccccc2)cc1)NO | – | · | – | · | · | · | · | · | ·
O=C(Nc1sc2c(c1C(=O)NCc1ccco1)CCCC2)c1ccc2c(c1)OCO2 | – | 12.6µM | ? | – | ? | ? | ? | – | –
COc1ccccc1NC(=O)COC(=O)c1ccc(S(=O)(=O)NCc2ccco2)cc1 | ? | ? | ? | ? | – | ? | · | · | ·
N#CCCN(C(=S)Nc1ccc(S(=O)(=O)N2CCOCC2)cc1)c1ccccc1F | – | · | – | – | – | – | · | · | ·
SMILES | Pol kappa inh | Pol beta inh-1 | Pol iota inh | Pol eta inh | L3MBTL1 inh | APE1 inh | Pol beta inh-2 | Klenow inh | HIV RT counter | others
Cc1cc(=O)[nH]c(SCC(=O)c2ccc(O)c(O)c2)n1 | ? | 11.2µM | 50.1µM | 17.8µM | ? | – | 28.2 | – | ? | POLB valid=–
COc1c(C)c2c(c(O)c1C/C=C(\C)CCC(=O)OCCN1CCOCC1)C(=O)OC2 | · | · | · | · | · | – | · | · | ·
Cc1ccc(C(=O)NN2CC(O)=C(c3nc(-c4cccc([N+](=O)[O-])c4)cs3)C2=N)cc1 | – | 5.01µM | ? | – | –[11.4 µM] | – | ? | – | –
COc1ccc(C2(C#N)CCC(=O)N2c2ccccc2)cc1 (stereo not drawn) | – | – | – | – | · | – | · | · | ·
Cc1cccc(Nc2nn3c(=O)c4ccccc4nc3s2)c1 | ? | 10µM | ? | ? | – | – | 3.98 | – | –
Cc1cc(C)nc(SCC(=O)c2ccc(O)c(O)c2)n1 | ? | 4.47µM | ? | 15.8µM | · | – | 31.6 | – | – | POLB valid=42.0
Cc1cc(C)c2cc(C#N)c(SCC(=O)NCc3ccco3)nc2c1 | – | 20µM | ? | ? | · | – | 28.2 | – | – | POLB valid=85.6
Cc1cc(Cl)ccc1NC(=O)CSc1n[nH]c(N)n1 | – | · | – | – | – | – | · | · | ·
O=C(O)c1ccc2c(c1)C(=O)N(c1cccc(-c3nc4ccccc4s3)c1)C2=O | – | 17.8µM | – | – | – | – | 14.1 | – | –
COc1ccc(NS(=O)(=O)c2ccc(O)c(NC(=O)c3ccc(S(=O)(=O)N4CCCCCC4)cc3)c2)cc1 | – | 12.6µM | ? | ? | – | – | 35.5 | – | –
Cn1cc(/C=N/NC(=O)c2cc3cc(Br)ccc3o2)c2ccccc21 | – | – | – | – | · | – | · | · | ·
CN(C)S(=O)(=O)c1ccc(NC(=O)Cn2nc(-c3ccc4c(c3)OCCO4)ccc2=O)cc1 | – | · | – | – | · | · | · | · | ·
Cc1ccc(S(=O)(=O)NCC(=O)N2CCN(S(=O)(=O)c3ccc(Cl)cc3)CC2)cc1C | – | · | – | – | – | – | · | · | ·
Cc1ccc(NC(=O)CN2C=NS(=O)(=O)c3ccccc32)c(C)c1 | – | – | – | – | · | · | · | · | ·
COc1ccc(-n2nnnc2SCC(=O)c2ccc(O)c(O)c2)cc1 | 39.8µM | 20µM | ? | 39.8µM | ? | ? | 12.6 | – | –

Bioassay records (PubChem)
